Measurements reported in PubChem BioAssay (Tox21).
Records with an inconclusive call do not appear. Activity calls are given as the source filed them. Unless noted, the call rests on the fitted dose curve; in most records, active means well fitted curve in the direction sought with a large enough effect in the repeat runs; inconclusive means weak or mixed curves; inactive means no such curve, though single readings can be large; an effect the other way counts as inactive or inconclusive.

What was measured:
[1] = qHTS assay to identify small molecule antagonists of the sonic hedgehog signaling (Shh) pathway (AID 1259369; calls by dose curve; further: nearly all actives have a fitted effect of over 45% in size)
Summary of the method: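 NIH/3T3-derived 3T3Gli1-Luc cells with stably integrated Gli1-Luc reporter were preincubated 4hr at 37 C, then given compounds in DMSO plus Shh conditioned medium and incubated 24hr. Firefly luciferase luminescence read after 30min reagent at room temperature.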

[2] = qHTS assay to identify small molecule agonists of the androgen receptor (AR) signaling pathway in the presence of an antagonist - cell viability counter screen (AID 1259379);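 further: MDA-kb2 human breast cancer cells carrying an MMTV luciferase reporter; series mostly up to about 92 µM; nearly all actives have a fitted effect of over 25% in size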
Summary of the method: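 MDA-kb2 human breast carcinoma cells (stable MMTV-luciferase, AR/GR responsive) were seeded 3,000 cells/well, pre-incubated 5 hr at 37C without CO2, then given 3.0uM nilutamide and compounds at 15 concentrations for 16 hr. Viability was read by CellTiter-Fluor fluorescence.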

[3] = qHTS assay to identify small molecule antagonists of the estrogen receptor beta (ER-beta) signaling pathway - cell viability counter screen (AID 1259382);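 further: HEK293T cells carrying ER-beta-UAS-bla reporter stimulated with estradiol; series mostly up to about 92 µM; nearly all actives have a fitted effect of over 55% in size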
Summary of the method: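 ER-beta-UAS-bla HEK293T cells (2,000/well, 2% charcoal-stripped FBS) were pre-incubated 6 hr at 37C, then given compound plus 1nM final 17-beta-estradiol for 16 hr. Viability was read in the same wells by CellTiter-Glo luminescence after 30 min at room temperature.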

[4] = target: Estrogen receptor (Homo sapiens) (UniProt P03372); assay: qHTS assay to identify small molecule agonists of the estrogen receptor alpha (ER-alpha) signaling pathway in the presence of an antagonist (AID 1259383; calls by dose curve; further: top concentration of the series differs between compounds; nearly all actives have a fitted effect of over 15% in size)
Estrogen receptor (Homo sapiens), sequence (P03372 whole entry, looked up): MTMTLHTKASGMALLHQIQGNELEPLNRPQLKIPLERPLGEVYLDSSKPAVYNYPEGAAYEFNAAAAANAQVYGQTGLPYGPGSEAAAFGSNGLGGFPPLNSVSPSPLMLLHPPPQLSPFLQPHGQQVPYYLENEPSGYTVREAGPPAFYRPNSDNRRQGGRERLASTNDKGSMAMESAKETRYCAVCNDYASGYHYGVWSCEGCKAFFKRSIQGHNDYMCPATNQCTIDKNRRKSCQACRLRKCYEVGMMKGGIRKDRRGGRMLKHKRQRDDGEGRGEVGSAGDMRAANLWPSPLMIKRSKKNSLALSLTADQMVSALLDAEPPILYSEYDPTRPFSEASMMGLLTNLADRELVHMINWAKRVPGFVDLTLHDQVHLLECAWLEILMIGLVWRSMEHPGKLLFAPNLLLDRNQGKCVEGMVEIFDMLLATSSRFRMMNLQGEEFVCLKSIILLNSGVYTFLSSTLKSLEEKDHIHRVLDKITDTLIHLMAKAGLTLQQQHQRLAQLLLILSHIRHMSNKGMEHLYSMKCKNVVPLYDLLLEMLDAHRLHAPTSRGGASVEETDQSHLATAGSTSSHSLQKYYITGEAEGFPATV
Summary of the method: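 VM7Luc4E2 cells (endogenous full-length ER-alpha, 4×ERE-luciferase) were precultured 5 days in phenol red-free medium with 10% charcoal-stripped FBS, given 10.0nM ICI-182,780 (final), then treated with compounds at 15 concentrations for 22hr at 37C; luminescence read with ONE-Glo.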

[5] = qHTS assay to identify small molecule agonists or antagonists of the thyroid stimulating hormone receptor (TSHR) signaling pathway - wild type cell line counter screen (AID 1259384; calls by dose curve)
Summary of the method: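 Wild-type Hek293 cells, 800/well, 18 h at 37C, then compound with Ro20-1724 for 30 min RT. cAMP by HTRF (cAMP-d2/anti-cAMP cryptate), 1 h RT, fluorescence read. 15 concentrations, triplicates.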

[6] = target: Thyrotropin receptor (Homo sapiens) (UniProt P16473); assay: qHTS assay to identify small molecule antagonists of the thyroid stimulating hormone receptor (TSHR) signaling pathway (AID 1259385; calls by dose curve; further: nearly all actives have a fitted effect of over 20% in size)
Thyrotropin receptor (Homo sapiens), sequence (P16473 whole entry, looked up): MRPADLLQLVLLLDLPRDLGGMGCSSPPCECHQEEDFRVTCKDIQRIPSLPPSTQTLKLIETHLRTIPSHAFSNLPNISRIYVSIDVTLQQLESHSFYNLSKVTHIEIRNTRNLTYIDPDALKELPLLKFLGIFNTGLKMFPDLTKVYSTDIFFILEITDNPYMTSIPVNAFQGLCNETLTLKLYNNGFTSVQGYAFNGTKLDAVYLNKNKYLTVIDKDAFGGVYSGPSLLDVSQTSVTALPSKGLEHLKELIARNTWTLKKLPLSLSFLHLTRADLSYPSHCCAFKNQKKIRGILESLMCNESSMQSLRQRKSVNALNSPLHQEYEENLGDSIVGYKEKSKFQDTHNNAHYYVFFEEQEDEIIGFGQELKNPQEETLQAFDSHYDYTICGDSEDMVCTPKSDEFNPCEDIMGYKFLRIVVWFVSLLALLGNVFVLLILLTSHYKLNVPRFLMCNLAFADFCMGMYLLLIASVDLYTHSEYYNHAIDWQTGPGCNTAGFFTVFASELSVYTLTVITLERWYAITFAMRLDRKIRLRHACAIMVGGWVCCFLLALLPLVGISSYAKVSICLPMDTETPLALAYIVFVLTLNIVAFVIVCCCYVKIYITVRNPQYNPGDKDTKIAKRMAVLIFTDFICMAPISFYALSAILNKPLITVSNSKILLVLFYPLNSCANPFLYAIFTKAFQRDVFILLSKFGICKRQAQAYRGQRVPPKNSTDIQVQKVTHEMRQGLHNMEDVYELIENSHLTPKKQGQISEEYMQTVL
Summary of the method: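 TSHR-HEK293 cells (800/well) plated 18 h, then compounds with Ro20-1724 and TSH at 1.5 ng/mL final, 30 min at room temperature. cAMP quantified by HTRF (cAMP-d2/anti-cAMP-cryptate, 1 h); 15 concentrations in triplicate.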

[7] = target: Progesterone receptor (Homo sapiens) (UniProt P06401); assay: qHTS assay to identify small molecule agonists of the progesterone receptor (PR) signaling pathway (AID 1346784; calls by dose curve; further: nearly all actives have a fitted effect of over 30% in size)
Progesterone receptor (Homo sapiens), sequence (P06401 whole entry, looked up): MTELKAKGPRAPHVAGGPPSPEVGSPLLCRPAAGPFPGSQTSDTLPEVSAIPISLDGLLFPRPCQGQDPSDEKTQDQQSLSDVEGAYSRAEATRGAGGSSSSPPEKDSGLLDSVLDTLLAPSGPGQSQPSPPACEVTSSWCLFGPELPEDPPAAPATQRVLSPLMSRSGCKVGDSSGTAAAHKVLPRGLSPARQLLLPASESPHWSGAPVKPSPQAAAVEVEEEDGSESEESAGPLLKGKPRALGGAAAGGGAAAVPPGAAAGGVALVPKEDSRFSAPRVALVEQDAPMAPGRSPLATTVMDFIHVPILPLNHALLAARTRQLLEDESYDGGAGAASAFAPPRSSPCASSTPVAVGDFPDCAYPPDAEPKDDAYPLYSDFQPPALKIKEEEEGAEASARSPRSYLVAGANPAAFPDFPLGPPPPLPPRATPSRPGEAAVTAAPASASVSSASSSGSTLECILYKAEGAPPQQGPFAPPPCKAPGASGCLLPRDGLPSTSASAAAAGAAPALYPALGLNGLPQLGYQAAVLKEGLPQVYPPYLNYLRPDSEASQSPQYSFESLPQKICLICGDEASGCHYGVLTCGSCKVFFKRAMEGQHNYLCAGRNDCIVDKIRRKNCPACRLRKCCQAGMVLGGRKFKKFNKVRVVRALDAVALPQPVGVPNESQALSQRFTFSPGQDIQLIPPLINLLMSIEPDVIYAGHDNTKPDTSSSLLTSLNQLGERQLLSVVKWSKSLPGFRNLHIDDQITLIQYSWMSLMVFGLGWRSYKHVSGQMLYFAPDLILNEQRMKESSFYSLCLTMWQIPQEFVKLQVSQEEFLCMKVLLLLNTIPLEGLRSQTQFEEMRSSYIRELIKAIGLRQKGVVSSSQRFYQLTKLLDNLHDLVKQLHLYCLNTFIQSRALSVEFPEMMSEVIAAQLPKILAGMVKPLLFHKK
Summary of the method: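 Using charcoal-stripped serum (2%) to limit endogenous steroids, PR-UAS-bla HEK 293T cells received compounds for 16 hr at 37C after 6 hr plating; beta-lactamase FRET fluorescence was recorded following 2 hr substrate loading at room temperature.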

[8] = qHTS assay to identify small molecule antagonists of the TGF-beta/Smad signaling pathway - cell viability counter screen (AID 1346824); further: nearly all actives have a fitted effect of over 50% in size
Summary of the method: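 SBE-bla HEK 293T cells, incubated overnight, then compound plus 0.25 ng/mL TGF-beta1 (stock added) for 5 hr at 37 C. Viability was read in the same wells by CellTiter-Glo luminescence after 30 min at room temperature.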

[9] = qHTS assay to identify small molecule agonists of the TGF-beta/Smad signaling pathway - cell viability counter screen (AID 1346829); further: top concentration of the series differs between compounds; nearly all actives have a fitted effect of over 45% in size
Summary of the method: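 Tox21 qHTS format: SBE-bla HEK 293T cells treated with DMSO-dissolved compounds for 5 hr; CellTiter-Glo luminescence after 30 min at room temperature.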

[10] = target: Thyrotropin-releasing hormone receptor (Homo sapiens) (UniProt P34981); assay: qHTS assay to identify small molecule antagonists of the thyrotropin-releasing hormone receptor (TRHR) signaling pathway (AID 1346877; active means well fitted inhibition curve with a large enough effect in the repeat runs, not every such curve was filed as active; further: series mostly up to about 51 µM)
Thyrotropin-releasing hormone receptor (Homo sapiens), sequence (P34981 whole entry, looked up): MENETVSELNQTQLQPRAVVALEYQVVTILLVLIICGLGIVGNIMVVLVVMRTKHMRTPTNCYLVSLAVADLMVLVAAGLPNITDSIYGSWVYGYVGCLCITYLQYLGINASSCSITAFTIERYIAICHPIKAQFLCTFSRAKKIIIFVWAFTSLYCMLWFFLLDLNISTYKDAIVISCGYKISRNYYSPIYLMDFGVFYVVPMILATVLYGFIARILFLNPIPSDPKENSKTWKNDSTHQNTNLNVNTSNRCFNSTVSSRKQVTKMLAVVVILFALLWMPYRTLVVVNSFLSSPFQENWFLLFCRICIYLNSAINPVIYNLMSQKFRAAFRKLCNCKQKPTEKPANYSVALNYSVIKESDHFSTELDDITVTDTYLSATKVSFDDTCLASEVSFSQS
Summary of the method: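 TRHR-expressing HEK293 cells were seeded, cultured 18 h at 37 °C, then loaded with calcium dye for 2 h. Compounds were pre-incubated 5 min at room temperature before 1 nM TRH (final) was added, and kinetic fluorescence was recorded for 3 min.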

[11] = target: Thyrotropin-releasing hormone receptor (Homo sapiens) (UniProt P34981); assay: qHTS assay to identify small molecule agonists of the thyrotropin-releasing hormone receptor (TRHR) signaling pathway (AID 1346891; calls by dose curve; further: potency means the concentration at half of the fitted maximal effect; on activation: series mostly up to about 58 µM)
Summary of the method: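 In 1536-format, 1500 TRHR-Hek293 cells per well grew 18 h, took up calcium dye for 2 h at 37 °C, received compound, and were read kinetically; 15-point titrations, triplicates.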

[12] = qHTS assay to identify small molecule agonists of the estrogen receptor beta (ER-beta) signaling pathway - cell viability counter screen (AID 1259380); further: nearly all actives have a fitted effect of over 30% in size
Summary of the method: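 ER-beta-UAS-bla HEK293T cells in medium with 2% charcoal-stripped FBS were preincubated 6 hr at 37C, dosed with compound in DMSO for 16 hr, then after the bla read, CellTiter-Glo was added for 30 min at room temperature; luminescence recorded.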

[13] = qHTS assay to identify small molecule agonists of the estrogen receptor alpha (ER-alpha) signaling pathway in the presence of an antagonist - cell viability counter screen (AID 1259386);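 further: series mostly up to about 92 µM; cells exposed to compounds for 22 h at 37 °C before the viability read; nearly all actives have a fitted effect of over 30% in size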
Summary of the method: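 VM7Luc4E2 cells (endogenous full-length ER-alpha, 4×ERE-luciferase) were held 5 days in phenol red-free medium with 10% charcoal-stripped FBS, plated, then given 10.0nM ICI-182,780 and compounds at 15 concentrations for 22hr at 37C; viability read by CellTiter-Fluor fluorescence.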

[14] = target: Progesterone receptor (Homo sapiens) (UniProt P06401); assay: qHTS assay to identify small molecule antagonists of the progesterone receptor (PR) signaling pathway (AID 1346795; active means well fitted inhibition curve with a large enough effect in the signal ratio in the repeat runs, not every such curve was filed as active; the % refers to the signal ratio)
Summary of the method: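 Inhibition of R5020-induced (1 nM final) beta-lactamase reporter signal in PR-UAS-bla HEK293T cells was scored by FRET fluorescence after overnight (16 hr) compound treatment.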

[15] = qHTS assay to identify small molecule antagonists of the progesterone receptor (PR) signaling pathway - cell viability counter screen (AID 1346798); further: nearly all actives have a fitted effect of over 50% in size; further: potency means the concentration at half of the fitted maximal effect; on activity change, negative = cytotoxicity: series mostly up to about 92 µM
Summary of the method: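 ATP content as viability readout: CellTiter-Glo luminescence, 30 min room temperature, in PR-UAS-bla HEK293T cells after 16 hr compound/R5020 treatment at 37C and 5% CO2.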

[16] = qHTS assay to identify small molecule agonists of the TGF-beta/Smad signaling pathway (AID 1346859; active means well fitted activation curve with a large enough effect in the signal ratio in the repeat runs, not every such curve was filed as active; the % refers to the signal ratio; further: series mostly up to about 77 µM)
Summary of the method: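 Stable Smad binding element-beta-lactamase HEK 293T cells; 5 hr compound exposure at 37 C under 5% CO2; 2 hr room-temperature substrate step; fluorescence excited at 405 nm, collected at 460 nm and 530 nm.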

[17] = qHTS assay to identify small molecule agonists of the progesterone receptor (PR) signaling pathway - cell viability counter screen (AID 1346799; calls by dose curve; further: nearly all actives have a fitted effect of over 45% in size)
Summary of the method: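 Cytotoxicity in PR-bla HEK293T cells: 16 h compound, 37C; CellTiter-Glo added post-FRET read; luminescence after 30 min RT.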
On the % scale 0 is the no-effect control and ±100 the full control effect.

O=C(O)Cn1c(C(=O)Nc2nc(-c3ccccc3Cl)cs2)cc2ccccc21
inactive: Potency [1] | Potency [2] | Potency [3] | Potency [4] | Potency [5] | Potency [6] | outcome [7] | Potency [8] | Potency [9] | outcome [10]
active: Potency [11] 3.79 µM

O=C(c1ccccc1)c1ccc2n1CCC2C(=O)O (stereo not drawn)
inactive: Potency [1] | Potency [2] | Potency [12] | Potency [3] | Potency [13] | outcome [7] | Potency [14] | Potency [8] | Potency [9]

OCC1CC2CC1C1CCC(CO)C21 (stereo not drawn)
inactive: Potency [1] | Potency [2] | Potency [4] | Potency [6] | Potency [13] | outcome [7] | Potency [8] | Potency [9] | outcome [16]
active: Potency [15] 27.3 µM

COC(Cc1ccccc1)OC
inactive: Potency [1] | Potency [2] | Potency [12] | Potency [3] | Potency [4] | Potency [13] | outcome [7] | Potency [14] | Potency [15] | Potency [17] | Potency [8] | Potency [9] | outcome [16] | outcome [10] | Potency [11]

CCCCC(CC)COCCCN (stereo not drawn)
inactive: Potency [1] | Potency [2] | Potency [4] | Potency [5] | outcome [7] | Potency [8] | Potency [9] | outcome [16] | outcome [10] | Potency [11]

CC1=CCC(C(C)C)C=C1 (stereo not drawn)
inactive: Potency [1] | Potency [2] | Potency [12] | Potency [3] | Potency [4] | Potency [13] | outcome [7] | Potency [14] | Potency [17] | Potency [8] | Potency [9] | outcome [16]

C[C@H](CCC(=O)O)[C@H]1CC[C@H]2[C@@H]3[C@H](O)C[C@@H]4C[C@H](O)CC[C@]4(C)[C@H]3CC[C@]12C
inactive: Potency [1] | Potency [2] | Potency [3] | Potency [4] | Potency [5] | Potency [13] | Potency [15] | Potency [17] | Potency [8] | Potency [9] | outcome [10] | Potency [11]

NC[C@H]1O[C@H](O[C@H]2[C@H](O)[C@@H](O[C@H]3O[C@H](CO)[C@@H](O)[C@H](N)[C@H]3O)[C@H](N)C[C@@H]2N)[C@H](O)[C@@H](O)[C@@H]1O
inactive: activity change, negative = inhibition [1] -24.7% [at 8.39 µM] | activity change, negative = cytotoxicity [2] 1.81% [at 8.39 µM] | activity change, negative = cytotoxicity [12] 5.67% [at 8.39 µM] | activity change, negative = cytotoxicity [3] 0.386% [at 8.39 µM] | cAMP activity change [5] 0.52% [at 8.39 µM, hits give high values] | activity change, negative = inhibition [6] -7.09% [at 8.39 µM] | activity change, negative = cytotoxicity [13] -3.74% [at 8.39 µM] | activation [7] 0.496% [at 8.39 µM] | activity change, negative = cytotoxicity [15] 1.76% [at 8.39 µM] | viability change, negative = cytotoxic [8] 0.819% [at 6.97 µM] | activity change, negative = cytotoxicity [9] 4.11% [at 6.97 µM]

N#Cc1cc2ccccc2c2ccccc12
inactive: Potency [1] | Potency [2] | Potency [3] | Potency [4] | Potency [6] | Potency [13] | outcome [7] | Potency [17] | Potency [8] | Potency [9] | outcome [16] | outcome [10] | Potency [11]

Nc1nc(CC(=O)O)cs1
inactive: Potency [1] | Potency [2] | Potency [5] | Potency [6] | Potency [13] | Potency [8] | Potency [9] | outcome [16] | outcome [10] | Potency [11]
